Results published in PubChem BioAssay AID1159580 (chemical genetic matrix, 2015).
Among all 5,500 compounds or so, about 2,000 (36%) were called active. Roughly 18% stayed inconclusive and do not appear here. No stated cut-off is given here; in the data, active means normalized growth mostly below about 0.91 (no sharp cut-off); inconclusive means no clear call, values can overlap the other calls; inactive means mostly above about 0.92. Some of the results follow.

Assay: chemical genetic growth profiling, strain panel (AID 1159580);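 further: tested at 20 µM; growth read once vehicle control cultures reached saturation at 30 °C; 1 = growth at the plate median or of vehicle wells; lower values mean less growth of the strain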
Conditions: S. cerevisiae deletion strains, growth OD

Measured: normalized growth

CC1(C)C(=O)CC[C@@]2(C)C1C[C@@H](O)[C@@]1(C)C3=CC(=O)O[C@@H](c4ccoc4)[C@]3(C)CCC21 (stereo partly drawn)
inactive: locus YAL021C, strain ccr4, hits give low values 1.02 | locus YAL026C, strain drs2, hits give low values 1.02 | locus YAL030W, strain snc1, hits give low values 1.02 | locus YBL061C, strain skt5, hits give low values 1.03 | locus YBR009C, strain hhf1, hits give low values 1.01 | locus YBR021W, strain FUR4, hits give low values 0.967 | locus YBR023C, strain chs3, hits give low values 1.02 | locus YBR171W, strain sec66, hits give low values 1.04 | locus YBR229C, strain ROT2, hits give low values 1.01 | locus YBR231C, strain swc5, hits give low values 1.01 | locus YBR279W, strain paf1, hits give low values 1.01 | locus YCL011C, strain gbp2, hits give low values 1.02 | locus YCL016C, strain dcc1, hits give low values 1.02 | locus YCL029C, strain bik1, hits give low values 0.999 | locus YCL069W, strain vba3, hits give low values 1.02 | locus YCR088W, strain abp1, hits give low values 1.02 | locus YDL005C, strain med2, hits give low values 1.05 | locus YDL035C, strain GPR1, hits give low values 1.01 | locus YDL040C, strain nat1, hits give low values 1.02 | locus YDL074C, strain BRE1, hits give low values 1.01 | locus YDL101C, strain DUN1, hits give low values 1.03 | locus YDL134C, strain PPH21, hits give low values 1.03 | locus YDL185W, strain tfp1, hits give low values 1.02 | locus YDL192W, strain arf1, hits give low values 0.987 | locus YDR001C, strain nth1, hits give low values 1.03 | locus YDR069C, strain doa4, hits give low values 1.01 | locus YDR101C, strain arx1, hits give low values 0.963 | locus YDR137W, strain rgp1, hits give low values 1.05 | locus YDR159W, strain sac3, hits give low values 1.05 | locus YDR162C, strain NBP2, hits give low values 1.01 | locus YDR195W, strain ref2 0.982 | locus YDR297W, strain sur2, hits give low values 1.02 | locus YDR318W, strain mcm21, hits give low values 1.01 | locus YDR334W, strain swr1, hits give low values 1.02 | locus YDR335W, strain msn5, hits give low values 1.01 | locus YDR388W, hits give low values 1 | locus YDR392W, strain spt3, hits give low values 1.03 | locus YDR502C, strain sam2, hits give low values 1.02 | locus YEL003W, strain gim4, hits give low values 1.02 | locus YEL037C, strain rad23, hits give low values 1.02 | locus YEL061C, strain CIN8 (second series), hits give low values 1.03 | locus YEL061C, strain CIN8, hits give low values 1 | locus YER015W, strain faa2, hits give low values 1.01 | locus YER016W, strain bim1, hits give low values 1.03 | locus YER110C, hits give low values 1 | locus YER111C, strain swi4, hits give low values 1.02 | locus YER155C, strain BEM2 (second series), hits give low values 1.03 | locus YER155C, strain BEM2, hits give low values 0.997 | locus YER167W, strain BCK2, hits give low values 0.989 | locus YFR010W, strain ubp6, hits give low values 1.01 | locus YGL078C, strain dbp3, hits give low values 1.03 | locus YGL086W, strain mad1, hits give low values 0.998 | locus YGL167C, strain pmr1, hits give low values 1.04 | locus YGL173C, strain kem1, hits give low values 1.03 | locus YGL227W, strain vid30, hits give low values 1.03 | locus YGL240W, strain doc1, hits give low values 1.02 | locus YGL248W, strain PDE1, hits give low values 1.03 | locus YGL253W, strain hxk2, hits give low values 1.01 | locus YGR135W, strain pre9, hits give low values 1.06 | locus YGR252W, strain gcn5, hits give low values 1 | locus YHR013C, strain ard1, hits give low values 1.03 | locus YHR027C, strain rpn1, hits give low values 1.02 | locus YHR079C, strain IRE1 (second series), hits give low values 0.998 | locus YHR094C, strain hxt1, hits give low values 0.991 | locus YHR129C, strain ARP1, hits give low values 1.01 | locus YHR142W, strain chs7, hits give low values 1.04 | locus YHR200W, strain rpn10, hits give low values 1 | locus YIL066C, strain RNR3, hits give low values 1 | locus YIL073C, strain SPO22, hits give low values 0.977 | locus YIL125W, strain kgd1, hits give low values 0.984 | locus YIR030C, strain dcg1, hits give low values 0.999 | locus YJL092W, strain hpr5, hits give low values 1.03 | locus YJL095W, strain BCK1 (second series), hits give low values 1.01 | locus YJL095W, strain BCK1, hits give low values 1.04 | locus YJL115W, strain asf1, hits give low values 1.04 | locus YJL129C, strain trk1, hits give low values 1.02 | locus YJL134W, strain LCB3, hits give low values 1 | locus YJL154C, strain vps35, hits give low values 1.02 | locus YJL164C, strain tpk1, hits give low values 1.02 | locus YJL166W, strain qcr8, hits give low values 1.02 | locus YJL168C, strain set2, hits give low values 1 | locus YJL187C, strain SWE1 (second series), hits give low values 1.04 | locus YJL187C, strain SWE1, hits give low values 1.02 | locus YKL009W, strain mrt4, hits give low values 1.02 | locus YKL068W, hits give low values 1 | locus YKL085W, strain MDH1 (second series), hits give low values 0.993 | locus YKL085W, strain MDH1, hits give low values 0.993 | locus YKL160W, strain elf1, hits give low values 1.02 | locus YKR001C, strain vps1, hits give low values 0.975 | locus YKR026C, strain gcn3, hits give low values 1.02 | locus YKR091W, strain srl3, hits give low values 1.03 | locus YLL001W, strain dnm1, hits give low values 1.03 | locus YLL026W, hits give low values 1.02 | locus YLL041C, strain sdh2, hits give low values 1 | locus YLR027C, strain aat2, hits give low values 1.02 | locus YLR039C, strain RIC1, hits give low values 1.05 | locus YLR058C, strain SHM2, hits give low values 1.01 | locus YLR102C, strain apc9, hits give low values 1.01 | locus YLR221C, strain rsa3, hits give low values 1.05 | locus YLR258W, strain gsy2, hits give low values 1.01 | locus YLR262C, strain YPT6 (second series), hits give low values 1.06 | locus YLR268W, strain sec22, hits give low values 0.976 | locus YLR320W, strain mms22, hits give low values 1.03 | locus YLR330W, strain CHS5, hits give low values 1 | locus YLR342W, strain FKS1, hits give low values 1.02 | locus YLR357W, strain rsc2, hits give low values 1.02 | locus YLR370C, strain arc18, hits give low values 1.02 | locus YLR371W, strain rom2, hits give low values 0.957 | locus YLR384C, strain iki3, hits give low values 1.03 | locus YLR418C, strain cdc73, hits give low values 1.05 | locus YML016C, strain PPZ1, hits give low values 1.01 | locus YML032C, strain rad52, hits give low values 0.987 | locus YML120C, strain ndi1, hits give low values 1.01 | locus YML124C, strain tub3, hits give low values 0.998 | locus YMR058W, strain fet3, hits give low values 1.01 | locus YMR078C, strain ctf18, hits give low values 1.01 | locus YMR125W, strain sto1, hits give low values 1.04 | locus YMR129W, hits give low values 1.03 | locus YMR205C, strain PFK2, hits give low values 1.05 | locus YMR223W, strain ubp8, hits give low values 1 | locus YMR231W, strain pep5, hits give low values 1.02 | locus YMR307W, strain GAS1, hits give low values 0.91 | locus YNL067W, strain RPL9B, hits give low values 1.04 | locus YNL071W, strain lat1, hits give low values 1.02 | locus YNL128W, strain TEP1, hits give low values 1.01 | locus YNL153C, strain GIM3, hits give low values 1.04 | locus YNL209W, strain ssb2, hits give low values 1.03 | locus YNL233W, strain BNI4, hits give low values 1.03 | locus YNL248C, strain rpa49, hits give low values 1.03 | locus YNL250W, strain rad50, hits give low values 1.03 | locus YNL271C, strain bni1, hits give low values 0.999 | locus YNL298W, strain CLA4, hits give low values 0.997 | locus YNL307C, strain MCK1, hits give low values 1.01 | locus YNL322C, strain KRE1 (second series), hits give low values 1.03 | locus YNR049C, strain mso1, hits give low values 1.02 | locus YNR052C, strain pop2, hits give low values 1.04 | locus YOL012C, strain htz1 0.777 | locus YOL147C, strain pex11, hits give low values 0.991 | locus YOR001W, strain rrp6, hits give low values 1.03 | locus YOR061W, strain CKA2, hits give low values 1.01 | locus YOR069W, strain VPS5, hits give low values 1.01 | locus YOR070C, strain gyp1, hits give low values 1.02 | locus YOR080W, strain dia2, hits give low values 1.02 | locus YOR083W, strain WHI5, hits give low values 1.02 | locus YOR106W, strain vam3, hits give low values 1.05 | locus YOR136W, strain idh2, hits give low values 1.01 | locus YOR144C, strain elg1, hits give low values 0.997 | locus YOR184W, strain ser1, hits give low values 0.967 | locus YOR265W, strain rbl2, hits give low values 1.03 | locus YOR270C, strain vph1, hits give low values 1.04 | locus YOR290C, strain snf2, hits give low values 1.03 | locus YOR316C, strain cot1, hits give low values 1.01 | locus YPL051W, strain arl3, hits give low values 1.03 | locus YPL055C, strain LGE1, hits give low values 1.01 | locus YPL078C, strain atp4, hits give low values 1 | locus YPL106C, strain sse1, hits give low values 1.02 | locus YPL240C, strain hsp82, hits give low values 1.01 | locus YPL241C, strain CIN2, hits give low values 0.996 | locus YPR119W, strain clb2, hits give low values 0.995 | locus YPR141C, strain kar3, hits give low values 0.99 | locus YPR163C, strain tif3, hits give low values 0.992 | locus YPR167C, strain met16, hits give low values 1.01 | strain wtn01, hits give low values 0.965
